The sample as a whole holds a higher share of hits than the screen did.
Dicer inh: inhibitors of Dicer pre-microRNA processing, primary screen, biochemical, cat-ELCCA, chemiluminescence; 47,000 compounds, 6% hits; cat-ELCCA pre-miR-21 Dicer processing; hits give high values; z-score at 25 µM; Endoribonuclease Dicer (Homo sapiens), Q9UPY3; in the data active = z-score above about 3, passing the limit was not always enough;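 also: higher signal means more uncleaved substrate so more Dicer inhibition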
Of the large screens only hits and unclear results are named; the others gave an inactive call.

Cc1cc2n(n1)C(c1ccc(N3CCOCC3)cc1)Nc1c(C)cccc1-2 (stereo not drawn)	Dicer inh 3.8
CN1c2ccccc2C(C)(C)C12C=Cc1cc(O)ccc1O2 (stereo not drawn)	Dicer inh 15
CCCOC(=O)C(C)Oc1ccc2c(=O)c(-c3ccc(Cl)cc3)coc2c1 (stereo not drawn)	Dicer inh 3.2
Cc1nnc(SCC(=O)Nc2nsc(-c3ccc(C(C)(C)C)cc3)n2)s1	none
FC(F)(F)c1ccnc(Oc2ccc(/C=N/NC(=S)Nc3cc(Cl)ccc3Cl)cc2)n1	none
COc1cc(/C=N/c2nccs2)ccc1O	Dicer inh 3.08
S=C(N/N=C/c1ccccc1Cl)NC1CC2CCC1C2 (stereo not drawn)	none
O=C(CCSc1nnc2ccccn12)Nc1nc(-c2ccccc2)ns1	none
Cc1ccc(C)n1CCN1CCN(C(=O)CSc2nc3ccccc3nc2N2CCOCC2)CC1	Dicer inh 3.05
Cc1nnc(NC(=O)C2c3ccccc3Oc3ccccc32)s1	Dicer inh 4.9
CN=C(Nc1ccc(C)cc1C)SC	none
CCOC(=O)C(NC(=O)c1ccccc1Cl)(Nc1ccc(C)cn1)C(F)(F)F (stereo not drawn)	Dicer inh 3.04
OCCCNc1ncnc2c1oc1ccccc12	none
CCOC(=O)c1c(NC(C)=O)sc2c(O)c(Sc3ccccc3)ccc12	Dicer inh 4.1
O=[N+]([O-])c1cnc(Sc2nnc(-c3ccco3)n2-c2ccc(OCc3ccccc3)cc2)s1	none
COC(=O)C1=C(C)NC2=C(C(=O)CC(C)(C)C2)C1c1cc2c(cc1Br)OCO2 (stereo not drawn)	none
CCn1c(/C=C/c2ccc3c(c2)OCO3)nc2ccccc2c1=O	Dicer inh 5.12
O=C(Nc1ccc2oc(-c3cccc(F)c3)nc2c1)c1ccc([N+](=O)[O-])o1	none
CCOc1ccc2nc(NC(=O)Nc3ccc(F)cc3)sc2c1	none
Cc1ccc(C(=O)CNC2=NCCC2)cc1	none
NNC(=O)CNC(=O)COc1ccccc1	none
CCOC(=S)Nc1cccc2ccccc12	none
CSc1sc(NC(=O)Nc2cccc(C(F)(F)F)c2)cc1S(=O)(=O)C(C)C	Dicer inh 3.3
CC(Oc1ccc(Cl)cc1Cl)C(=O)NNC(=S)Nc1ccccc1 (stereo not drawn)	none
CC(=O)C(C)(C)OC(=O)N1CCOCC1	none
COc1ccc(OC)c(CNc2nc3ccccc3n2CCN2CCOCC2)c1	Dicer inh 5.07
Cc1cc(NS(=O)(=O)c2ccc(NS(=O)(=O)c3ccc(F)cc3Cl)cc2)no1	none
COc1cccc(C2Nc3ccc(C)cc3-c3cc(C)nn32)c1OC (stereo not drawn)	none
c1cncc(-c2nc3ccccc3s2)c1	Dicer inh 5.6
CC12CN3CC(C)(CN(C1)C3c1ccccc1Cl)C2 (stereo not drawn)	none
CCOC(=O)CSc1nnc(Cc2ccc(Cl)cc2)c(=O)[nH]1	none
c1cnc(Nc2nc(-c3cccnc3)cs2)nc1	none
Cc1ccc(NC(=O)NN2CC(=O)N(c3ccc(Cl)cc3)CC2=O)cc1	none
CCCCCOC(=O)C1=C(C)NC2=C(C(=O)CCC2)C1c1ccc(OCC)c(OC)c1 (stereo not drawn)	Dicer inh 4.16
O=C(O)c1ccccc1C(=O)c1ccc(-c2ccccc2)cc1	none
CCCSc1ccc2nc(NC(C)=O)[nH]c2c1	none
C=C(C)Cn1c(SCCC(=O)OC)nc2sc3c(c2c1=O)CC(C)(C)OC3	none
O=C1CC(C(=O)Nc2ccc(Cl)cc2)SC(=Nc2ccccc2)N1 (stereo not drawn)	none
O=C1OC(c2ccccc2)=C(C(=S)Nc2ccc(Cl)cc2)C1=O	none
CC(=O)Oc1ccc2c(=O)c(Oc3ccccc3)c(C(F)(F)F)oc2c1C	none
Cc1cc(NS(=O)(=O)c2ccc(NS(=O)(=O)c3cc(C)c(Cl)cc3Cl)cc2)no1	none
CC(=O)N(C(C)=O)c1ccc2c3c(cccc13)CC2	none
CCN(CC)C(=O)CN(C#N)c1nc(C)cc(C)n1	none
COC(=O)C(O)(c1ccc(N(C)C(=O)Nc2ccc(F)c(Cl)c2)cc1)C(F)(F)F (stereo not drawn)	none
CCc1ccccc1N=C(N)N=C(N)N	Dicer inh 5.46
O=C(O)C1C2C=CC(O2)C1C(=O)NCc1cccnc1 (stereo not drawn)	none
Cc1cc(C)c2c(c1)-c1cc(C)nn1C(c1ccc(O)cc1O)N2 (stereo not drawn)	none
COc1ccccc1N1CCN(C(=O)c2cc(C)on2)CC1	none
COC(=O)C1=C(C)Nc2[nH]c(=O)[nH]c(=O)c2C1c1ccc(Br)cc1 (stereo not drawn)	none
CCOC(=O)c1c(NC(=O)CSc2nnc3c(n2)[nH]c2ccccc23)sc2c1CCCC2	none
COc1ccc(Nc2ncnc3ccccc23)cc1	none
CC1(C)O[C@H]2O[C@H](C(O)COC(=O)c3ccccc3)[C@H](OC(=O)c3ccccc3)[C@H]2O1 (stereo partly drawn)	none
N#C/C(=C\Nc1cc(C(F)(F)F)cc(C(F)(F)F)c1)C(=O)c1ccc(Cl)cc1	none
Cn1c(=O)c2c(nc(Cl)n2Cc2ccc(C(C)(C)C)cc2)n(C)c1=O	none
Cc1cc(C)nc(N2CCC(NC3CC(=O)N(c4ccc(F)cc4)C3=O)CC2)n1 (stereo not drawn)	none
C=CCNc1nc2c(c(=O)[nH]c(=O)n2C)n1CC(O)CO (stereo not drawn)	none
COC(=O)C1=C(C)NC2=C(C(=O)CCC2)C1c1ccc(-c2cccs2)s1 (stereo not drawn)	none
COC(=O)c1sc(N2CCOCC2)c(C#N)c1N	none
CCO/C=N\C1=C(C#N)C(c2ccc(Cl)cc2)c2ccc3ccccc3c2O1 (stereo not drawn)	Dicer inh 3.9
O=C(CC1(O)C(=O)N(CN2CCOCC2)c2ccc(Br)cc21)c1ccc(Cl)cc1 (stereo not drawn)	none
Cc1ccc(Nc2n[nH]c(=S)s2)cc1	none
COc1ccc(OC2C(=O)N(CCc3ccc(F)cc3)C2c2ccc3c(c2)OCO3)cc1 (stereo not drawn)	Dicer inh 3.3
O=C(NNC(=O)c1cnn(-c2ccccc2)n1)c1ccc(Cl)c(Cl)c1	none
CC(CO)(CO)NC(=S)Nc1ccc(F)cc1	Dicer inh 5.8
Cn1c(=O)oc2cc(S(=O)(=O)Nc3ccc(C(=O)O)cc3)ccc21	none
NC(=O)C1(N2CCCCC2)CCN(C2CC(=O)N(c3cccc(Cl)c3)C2=O)CC1 (stereo not drawn)	none
COc1ccc(Nc2nc3ccccc3c(=O)s2)cc1	none
CCOC(=O)c1ccc(NC(=S)NC)cc1	none
FC(F)(F)c1cc(-c2ccccc2)n[nH]1	none
Cn1c(=O)c2c(nc(NCCc3ccccc3)n2Cc2ccccc2F)n(C)c1=O	none
COc1ccc(-c2cnc3cc(C)nn3c2N)cc1	none
Cn1ncc(C(=O)Nc2ccc(Cl)c(Cl)c2)c1[N+](=O)[O-]	none
O=C(Nc1ccc(Cl)c(Cl)c1)n1ccc(C(F)(F)F)n1	none
O=S(=O)(Nc1ccccc1)c1ccc2c(c1)Cc1cc(S(=O)(=O)Nc3ccccc3)ccc1-2	none
COc1ccc(S(=O)(=O)N2c3ccc(C)cc3C(C)=CC2(C)C)cc1	none
COC(=O)c1sc2c(c1NC(=O)c1ccccc1)CSc1ccc(Cl)cc1-2	none
Cc1cc(Br)c(NC(=S)NNc2ccccc2)c(Br)c1	none
O=S(=O)(c1ccc(Br)cc1)N1CCN(C/C=C/c2ccccc2)CC1	none
CC(C)c1ccc(NC(=S)NN)cc1	none
Cc1cc(-c2nnc(SCC(=O)c3ccc4c(c3)OCCO4)o2)no1	none
Cc1ccc(-c2cc3nc(C)c(-c4ccccc4)c(N)n3n2)cc1	none
CCOC(=O)c1sc(SC(C)C)c(C#N)c1-c1ccc(Cl)cc1	Dicer inh 5
CCN1C(=O)C2(/C(=C(/O)c3ccc(OC)c(C)c3)C(=O)C(=O)N2CCN(C)C)c2ccccc21 (stereo not drawn)	none
CCOC(=O)c1ccc(N)cc1	none
CCCOC(=O)CSc1nnc(-c2ccc(N(C)C)cc2)o1	none
CC(=O)ON=C1c2cc([N+](=O)[O-])ccc2-c2ccc([N+](=O)[O-])cc21	none
CCOC(=O)c1cc(-c2ccc(Cl)cc2)n(-c2ccccc2)c1C	none
O=C(CC1(O)C(=O)N(Cc2cccc(F)c2)c2ccccc21)c1ccccn1 (stereo not drawn)	none
Cn1c(=O)c2c(nc(Cl)n2Cc2ccccc2Cl)n(C)c1=O	none

Screening results deposited in PubChem by Center for Chemical Genomics, University of Michigan.
